Tg IFNy HTS – T. gondii growth inhibition with IFN-gamma, primary screen, cell-based; 3.8% of 69,000 active; activity change, negative = inhibition, % (concentration not given with the values); Toxoplasma gondii growth in IFN-gamma-treated host cells; stronger effect = lower value; in the data active = activity change below about -70%, passing the limit was not always enough;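 note: host cells are HeLa cells infected with Toxoplasma gondii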
An asterisk follows results filed as active; i = inactive; ! = not confirmed by another sample. Only a selection was taken, and hits are over-represented in it overall.

SMILES	Tg IFNy HTS
Cc1ccc(-c2nc(CSc3nc4c(=O)[nH]cnc4n3-c3ccc(C)cc3)c(C)o2)cc1	-94.9*
Cc1ccc(NC(=O)Cn2c(=O)cc(C(=O)N3CCOCC3)c3ccccc32)cc1F	3.6
Cc1ccc(NC(=O)CN2C(=O)CCc3cc(Br)ccc32)cc1F	17.7
Cc1ccc(S(=O)(=O)N2CCCC3(CCCCC3)C2)cc1	-98.3*
C#CCN1C(C)=C(C(=O)OC)C(c2cccc([N+](=O)[O-])c2)C(C(=O)OCC)=C1C (centres undefined)	15.2
COc1ccc(-c2nnc3n2C2(CCCC2)Cc2cc(OC)c(OC)cc2-3)cc1	-11.3
COCC1CN(C(=O)Cc2cccs2)Cc2cncn2C1 (centres undefined)	42.8
O=C(CSc1n[nH]c(=O)n1-c1ccccc1C(F)(F)F)c1ccc(F)cc1	-28.9
Cc1cccc(NC(=O)c2cc(-c3cnc(N4CCOCC4)nc3)cn2CC2CC2)c1	-79.7*
COc1ccc2nc(Cn3ccnc3-c3cnc(N4CCCC4)nc3)[nH]c2c1	8.2
COc1ccccc1CNC(=O)c1c(O)c2cccnc2n(-c2ccc(F)cc2)c1=O	-73.9*
CN1CCN(CCO)C(=O)C12CCN(S(=O)(=O)C1CC1)CC2	-4.7
C=CC(=O)Nc1cccc(Nc2nc(Nc3ccc(Oc4ccnc(C(=O)NC)c4)cc3)ncc2F)c1	-77.9*
COc1ccc(S(=O)(=O)Nc2ccc3c(c2)C(=O)N([C@@H](C)CO)C[C@H](C)[C@H](CN(C)S(=O)(=O)c2ccc(Cl)cc2)OCCCC[C@@H](C)O3)cc1	-112.3*
Cc1ccsc1-c1nc(CN2CCN(c3cccc(C)c3C)CC2)c(C)o1	12.1
C=CCOc1ccc2c(=O)cc(C(=O)OCC)oc2c1CCC	-2.8
CCCn1cnnc1CNC(=O)c1csc(-c2cccs2)n1	-8.7
CCC(CC)C(=O)Nc1c[nH]c(=O)[nH]c1=O	-6.8
CC(C)(C)c1ccc(S(=O)(=O)N2CCC3(CC2)Nc2ccccc2-n2cccc23)cc1	9.4
COc1cccc(CN2CCN(Cc3cccc(SC)c3)CC2=O)c1	-46.4
COc1ccc(CC(=O)N2CCc3ncnc(NC4CC4)c3CC2)cc1	-69.0
C[C@H](CO)N1C[C@H](C)[C@@H](CN(C)S(=O)(=O)c2ccccc2F)Oc2ncc(/C=C/c3ccccc3)cc2C1=O	-13.5
CCC(c1ccccn1)N(C)Cc1ncccc1C(=O)O (centres undefined)	0.9
C=C(NC(=O)C(=C)NC(=O)c1csc(C2=N[C@H]3c4csc(n4)[C@H]4NC(=O)c5csc(n5)[C@H]([C@@](C)(O)[C@@H](C)O)NC(=O)[C@H]5CSC(=N5)/C(=C/C)NC(=O)[C@H]([C@@H](C)O)NC(=O)c5csc(n5)[C@]3(CC2)NC(=O)[C@H](C)NC(=O)C(=C)NC(=O)[C@H](C)NC(=O)[C@H](C(C)CC)N[C@@H]2C=Cc3c([C@H](C)O)cc(nc3[C@H]2O)C(=O)O[C@@H]4C)n1)C(N)=O (some centres undefined)	-55.7
CCn1c(CC2CCN(C(=O)c3cccc4ncccc34)CC2)nn(C)c1=O	6.7
SMILES	Tg IFNy HTS
Cc1cc(CN2CCC3(CCCN3c3ncccn3)CC2)nn1C	-22.2
Cc1nn(-c2ccc(F)cc2)c(C)c1CNC(=O)COc1ccc2c(c1)OCO2	41.0
Cc1ccccc1CNC(=O)Cn1ncc2c(N3CCCC3)ncnc21	33.4
CC[C@H](NC(=O)c1c(C)c(-c2ccccc2)nc2ccccc12)c1ccccc1	-12.1
Cc1cc(-c2cc3c(n(Cc4cccnc4)c2=O)CCN(C(=O)C2CCOC(C)(C)C2)C3)ccc1F (centres undefined)	-6.8
Cc1ccc(-c2coc(-c3ccc(NC(=O)Nc4ccc5c(c4)OCCO5)cc3)n2)c(C)c1	8.7
Cc1nn(Cc2nc(-c3ccc(NC(=O)c4ccsc4)cc3)oc2C)c(C)c1C	105.4
CCN(CC)C(=O)CSc1nnc2c(n1)[nH]c1ccc(C)cc12	3.5
CC1Cc2ccccc2N1C(=O)CCCNC(=O)c1ccc(=O)n(C)c1 (centres undefined)	-0.7
O=C(NCCCN1CCCCC1)C1CN(C(=O)c2ccncc2)CC12CCCCC2 (centres undefined)	-52.1
O=S(=O)(c1cccc(Cl)c1)N1CCC2(CC1)Nc1ccc(Cl)cc1-n1cccc12	14.0
NC1=NN=C(c2ccc3c(c2)OCCO3)CS1	-81.4*
C=Cn1cc(CN(C)Cc2nc3ccccc3n2C)cn1	-8.0
Cc1cc(Cc2ccccc2)cc(C2CCCN(CC(=O)Nc3ccnn3C(C)C)C2)n1 (centres undefined)	-26.6
COc1ccc(C(CC(=O)c2ccc3ccccc3c2)C(=O)c2ccc(F)cc2)cc1 (centres undefined)	-55.5
CCC(=O)Nc1cccc(-c2cn3ccc(C)cc3n2)c1	-12.4
CC1(C)CC(=O)c2cnc3nc(N)nn3c2C1	-11.6
COC(=O)c1ccc(C(=O)OC)c(NC(=O)N2CCC3(CC2)Nc2cc(C)ccc2-n2cccc23)c1	-14.9
CNC(=O)Cn1cc(-c2cccc3ccnn23)cn1	3.4
COc1ccc(CNC(=O)Cn2ncc3c(N4CCCCCC4)ncnc32)cc1	6.3
Cn1cnnc1C1CCN(C(=O)c2ccccc2C2CCNC2)CC1 (centres undefined)	5.2
COc1cccc(C2(O)CCCC3CN(S(=O)(=O)c4ccccc4F)CC32)c1 (centres undefined)	11.1
COCc1nnc(NC(=O)CC2C(=O)NCCN2C2CCCC2)s1 (centres undefined)	5.5
CN(C)C1CCN(C(=O)c2cnc(-c3noc4cc(-c5ccc(F)cc5)ccc34)s2)CC1	-82.0*
CC1CCN(S(=O)(=O)c2ccc3c(c2)CCC(=O)N3CC(=O)Nc2ccc3c(c2)OCO3)CC1	-18.4
SMILES	Tg IFNy HTS
O=C(Nc1cc(F)ccc1F)c1c(O)c2cccnc2n(-c2ccc(F)cc2)c1=O	138.0
C=CCOCC1CN(C2CCOC2)Cc2ccnn2C1 (centres undefined)	70.9
O=C(Nc1ccc(Cl)cc1)Nc1ccc(Cl)c(C(F)(F)F)c1	-76.6*
CN1C[C@@H](N)C[C@H]1C(=O)NCCCn1ccnc1	-48.5
Cc1ccc2[nH]cc(-c3nc(C)cnc3C)c2c1	-33.0
CSc1ccccc1NC(=O)CCC(=O)N1C[C@H]2CC[C@H]1C2	-47.4
Cc1ccc2nc(Cc3ccc(NC(=O)CCc4nc5ccccc5[nH]4)cc3)[nH]c2c1	222.5
CCCCc1oc2ccccc2c1C(=O)c1cc(I)c(OCCN(CC)CC)c(I)c1	-81.1*
Cn1cccc1CN1C[C@H]2CN(C(=O)c3cccs3)C[C@@H]2C1	-3.4
O=C(Nc1ccc(S(=O)(=O)Nc2ccccn2)cc1)c1ccc(Cl)c(Cl)c1	-3.4
O=c1c(O)c(-c2ccc(O)c(O)c2)oc2cc(O)cc(O)c12	-77.8*!
Cn1cnc(S(=O)(=O)N2CCC3NC(=O)CC32)c1 (centres undefined)	1.5
CCOc1ccc(C(=O)Nc2ccc(-c3nc(Cn4cccn4)c(C)o3)cc2)cc1	-98.6*
CCOC(=O)c1ccc2c(c1)N(Cc1nc(-c3ccccc3C)oc1C)C(=O)c1ccccc1S2	15.2
Cn1c(=O)c2c(nc(SCC(=O)Nc3nc(-c4cccs4)cs3)n2C)n(C)c1=O	-102.8*
CN1c2cc(Cl)ccc2C(=O)NC12CCN(C(=O)Nc1ccc3c(c1)OCCO3)CC2	i
O=C(O)c1nccnc1C(=O)N1CCCN(c2c(Cl)cncc2Cl)CC1	78.3
COc1ccc(CNC(=O)Cn2ncc3c(N4CCCCC4)ncnc32)c(OC)c1	29.8
COc1cccc(CC(=O)N2CCC(C(=O)NCCc3csc(-c4ccccc4)n3)CC2)c1	12.8
COC(C)c1cccc(-c2cc(C(=O)O)cc(S(=O)(=O)NC(C)C)c2)c1 (centres undefined)	59.6
COc1ccc(-c2[nH]ncc2CNC(=O)c2ccc(N3CCOCC3)cc2)cc1	7.4
COc1ccccc1CNC(=O)c1c(O)c2cccnc2n(-c2cccc(F)c2)c1=O	234.3
CCOc1ccc(NC(=O)CC2C(=O)N(CC)C(=S)N2Cc2ccc(OC)cc2)cc1 (centres undefined)	20.4
Cc1ccccc1OC1CCN(CC(=O)Nc2ccc3c(c2)n(C)c(=O)n3C)CC1	-4.9
O=C(Cn1ncc2c(N3CCCCCC3)ncnc21)Nc1ccc(F)cc1	-2.6

Screens: PubChem BioAssay, Broad Institute
